# According to PubChem BioAssay (NCI):
# Compounds without any hit were thinned out: in the full panel of roughly 83,000, 20% have a hit.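 Plates (96-well) were seeded with cells, treated with compound at one concentration, and incubated for 48 hours before percent growth was determined.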 A number with no mark means an inactive call. The source made the active and inactive calls. The calls were made as follows: active = growth percent below 10; inactive = the rest.
# Tests used:
# Assay in all cases: NCI-60 one-dose screen, 48 h (100 = growth as untreated, 0 = no growth, -100 = all killed)
# NCI-H23 lung = details: 10 µM unless noted
# NCI-H226 lung = details: 10 µM unless noted
# NCI-H322M lung = details: 10 µM unless noted
# HOP-62 NSCLC = details: 10 µM unless noted
# NCI-H460 lung = details: 10 µM unless noted
# HOP-92 NSCLC = details: 10 µM unless noted
# NCI-H522 lung = details: 10 µM unless noted
# A549/ATCC NSCLC = details: 10 µM unless noted
# 786-0 renal = details: 10 µM unless noted
# COLO 205 colon = details: 10 µM unless noted
# DU-145 prostate = details: 10 µM unless noted
# MALME-3M melanoma = details: 10 µM unless noted
# MDA-MB-231 breast = details: 10 µM unless noted
# RXF 393 renal = details: 10 µM unless noted
# SF-268 CNS = details: 10 µM unless noted
# SF-295 CNS = details: 10 µM unless noted
# SF-539 CNS = details: 10 µM unless noted
# UACC-257 melanoma = details: 10 µM
# M14 melanoma = details: 10 µM unless noted
SMILES,growth (NCI-H23 lung),growth (NCI-H226 lung),growth (NCI-H322M lung),growth (HOP-62 NSCLC),growth (NCI-H460 lung),growth (HOP-92 NSCLC),growth (NCI-H522 lung),growth (A549/ATCC NSCLC),growth (786-0 renal),growth (COLO 205 colon),growth (DU-145 prostate),growth (MALME-3M melanoma),growth (MDA-MB-231 breast),growth (RXF 393 renal),growth (SF-268 CNS),growth (SF-295 CNS),growth (SF-539 CNS),growth (UACC-257 melanoma),growth (M14 melanoma)
C/C(Cc1ccc(Cl)cc1)=C(/c1ccccc1)c1ccc(OCCN)cc1,98.2%,91.4%,99.8%,108%,104%,91.6%,96.1%,99.1%,106%,103%,106%,88.5%,98.7%,102%,94.2%,99.7%,99.7%,106%,95.7%
C=C1C(=O)O[C@@H]2/C=C(/C)C3=CC(=O)[C@@](C)(C[C@H](OC(=O)/C(C)=C\C)[C@@H]12)O3,6.39% (active),34.5%,89.1%,82.4%,27.2%,-11.8% (active),-82.3% (active),72.6%,-56.5% (active),-52.1% (active),8.26% (active),-22.9% (active),-16.8% (active),-65% (active),30.2%,55.9%,-19.4% (active),-36.2% (active),-27.6% (active)
CS(=O)c1nccc(-c2c(-c3ccc(F)c(OCCc4ccccc4)c3)nc3sccn23)n1 (configuration not stated),86.1%,102%,76.7%,98.2%,57.3%,77%,-79.1% (active),109%,104%,80.7%,4.08% (active),87.5%,84.7%,98.5%,101%,101%,95.9%,28.5%,76%
Cc1ccc(/C=C/c2nn3c(-c4ccco4)nnc3s2)cc1,104%,100%,94%,114%,99.9%,107%,94.4%,97.8%,88.4%,102%,99.7%,106%,110%,95.5%,104%,95.7%,94.7%,112%,94.8%
C=CCn1c(SCC(=O)Nc2cccc(C(=O)/C=C/c3ccc(Cl)cc3)c2)nc2ccccc2c1=O,92.3%,102%,95.6%,113%,95.4%,88.7%,81.8%,85.7%,98.2%,112%,95.1%,95.6%,81.3%,87%,87.3%,94.7%,85.9%,102%,87.8%
COc1cc2c3c(n(CCCNC4CCCC4)c(=O)c2cc1OC)-c1cc2c(cc1C3=O)OCO2,-62.8% (active),80.5%,6.3% (active),-78% (active),-74.4% (active),103%,54.6%,-78.8% (active),-87.9% (active),-89.9% (active),-78.5% (active),-75% (active),-76.6% (active),49.7%,-42.7% (active),-76.8% (active),-85.4% (active),,-88.9% (active)
CC1OC(O[C@@H]2C(O)C(CO)OC(O[C@H]3COC(O[C@H]4CC[C@]5(C)[C@H]6CC[C@]78OC[C@@]9(CC[C@](C)(C=O)C[C@H]97)[C@H](O)C[C@@]8(C)[C@]6(C)CC[C@H]5C4(C)C)[C@@H](OC4OC(CO)[C@@H](O)[C@@H](O)[C@@H]4O)[C@@H]3O)[C@H]2OC2OC[C@@H](O)[C@@H](O)[C@@H]2O)[C@@H](O)[C@@H](O)[C@H]1O (some centres not stated),-15.2% (active),-47.5% (active),-35.3% (active),-74.6% (active),74.1%,15.5%,-55.4% (active),-63.3% (active),-53% (active),-37.7% (active),41.8%,-69.7% (active),-48.4% (active),-36.2% (active),-56.3% (active),-59.2% (active),1.77% (active),-78% (active),-47.3% (active)
